Screens deposited in PubChem by National Center for Advancing Translational Sciences (NCATS).
Cycloheximide cs – Cycloheximide Counterscreen for Small Molecule Inhibitors of Shiga Toxin | cell reporter, cycloheximide protein synthesis inhibition counterscreen | max response, % | 300,000 compounds, 12% hits; in the data active = max response mostly above about 13%, no sharp cut-off; inactive = mostly below about 14%; also: read at 38.3 µM for the half of the compounds with a filed dose; 0% is about no effect
Pf growth 96h – Primary qHTS for delayed death inhibitors of the malarial parasite plastid, 96 hour incubation; Potency, µM (titrated, usually from 28.7 µM), for the others: at the highest dose activity change, negative = inhibition, most hits filed as inhibitors; 320,000 compounds, 6.9% hits; AID 504834, 2011; P. falciparum luciferase reporter growth, 96 h; also: potency is read from the fitted curve at half-maximal effect; % is scaled to controls: 0 for no effect and ±100 for the full control effect
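Erythrocytes infected with luciferase-expressing P. falciparum were dispensed at 2% hematocrit and 0.05% parasitemia (final), then incubated with compounds 96 hours at 37 C in 5% CO2. Luminescence after detection reagent addition reported growth.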
Shiga toxin inh – A qHTS for Small Molecule Inhibitors of Shiga Toxin; Vero cells, Shiga toxin protein synthesis inhibition reporter; 290,000 compounds, 9.2% hits; inhibition, % at 38.7 µM; in the data active = inhibition mostly above about 28%, no sharp cut-off; inactive = mostly below about 43%; also: 0% is about no effect
Pf growth 48h – Primary qHTS for delayed death inhibitors of the malarial parasite plastid, 48 hour incubation | P. falciparum luciferase growth in erythrocytes, 48 h | Potency, µM (top dose mostly 28.7 µM), for the others: top-dose activity change, negative = inhibition, hits mostly inhibitors | 310,000 compounds, 5.9% hits; also: potency is read from the fitted curve at half-maximal effect; % is scaled to controls: 0 for no effect and ±100 for the full control effect
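Firefly luciferase activity from engineered P. falciparum reports growth; inhibitors lower the luminescent signal. Cultures contained 2% hematocrit erythrocytes at 0.1% final parasitemia.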
AMA1 RON2 block – qHTS for Inhibitors of AMA1-RON; Towards Development of Antimalarial Drug Lead: Primary Screen | AlphaScreen AMA1-biotinylated RON2 peptide binding | Potency, µM (top dose mostly 58.2 µM), without a hit: at the top dose activity change, negative = inhibition, most hits filed as inhibitors | AID 720542, 2013 | Plasmodium falciparum AMA1 (3D7) - RON2 peptide interaction | 360,000 compounds, 0.2% hits;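 also: potency is read from the fitted curve at half-maximal effect; 0% = vehicle wells and -100% = peptide control; nearly all actives have a fitted effect of over 45% in size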
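AMA1 (3D7) with his tag at 25 nM final met compounds first, then biotinylated RON2 peptide at 25 nM; detection used donor plus acceptor beads, 10 µg/mL apiece, read by AlphaScreen after 30 min at room temperature.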
HCV inhibitor – qHTS Assay for Inhibitors of Hepatitis C Virus (HCV); Huh7.5.1 HCVcc-Cre infection, luciferase reporter, 44 h; Potency, µM (doses to about 41.8 µM), inactives show at the highest dose activity change, negative = inhibition, actives largely listed as inhibitors; 340,000 compounds, 3.4% hits; AID 651820, 2012; also: potency is read from the fitted curve at half-maximal effect; % is scaled to controls: 0 for no effect and ±100 for the full control effect
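Cells (1,000/well) were plated 4 h before compound, then infected with HCVcc-Cre virus (~0.5 moi). After 44 h further culture, infection was read as luciferase luminescence following a 15 min substrate incubation at room temperature.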
The depositor's hits bear a star; ? = inconclusive; . = no result given; [ ] = another dose, or the depositor's remark. In the library only some 21% were active in any assay of this set; here they are far more common. Unless noted, calls follow the shape of the dose curve; as a rule, active = well fitted curve in the direction sought with a large enough effect; inconclusive = small, poorly fitted or top-dose-only effect, or another doubt; inactive = no such curve, though single readings can be large; an effect the other way counts as inactive or inconclusive.

SMILES	Cycloheximide cs	Pf growth 96h	Shiga toxin inh	Pf growth 48h	AMA1 RON2 block	HCV inhibitor
CC1CC(C)CN(CC(=O)N2CCOCC2)C1 (centres undefined)	-2.5	11.6%	16.1	-17.1%	-22.6%	13.8%
CCOCCCNC(=S)NCCCNc1nc2c(C)cc(C)cc2cc1C#N	4.8	-20.7%	17.1	?	24.9%	12.7%
O=C(O)/C=C/C(=O)Nc1cccc2cccnc12	-2.9	3.0%	33.1	19.5%	9.5%	33.0%
CC(C)c1ccc(CN2C(=O)NC3(CCCCCC3)C2=O)cc1	-0.6	?	8.9	-13.0%	0.6%	-25.6%
Cc1c(C(=O)NCc2ccc(Cl)c(Cl)c2)sc(=O)n1Cc1ccc(C(=O)N(C)C)cc1	.	.	.	.	-8.3%	.
O=C(NCc1ccccn1)C1CCN(C2CCN(Cc3cccc(F)c3)CC2)CC1	.	.	.	.	29.3%	.
O=C(O)/C=C\C(=O)NCc1cccnc1	-3.1	2.62µM*	-15.4	18.9%	31.5%	18.3%
CCOC(=O)N/N=C(\C)c1ccccc1OC(F)F	4.2	9.28µM*	-9.4	?	17.5%	20.9%
O=C(/C=C/NCc1cccnc1)c1ccc(-c2ccccc2)cc1	33.4*	0.0%	90.5*	22.4%	-19.1%	8.8%
COc1cccc(C(=O)COC(=O)CCC(=O)c2ccccc2)c1	1.5	-13.4%	-2.1	-10.7%	-0.1%	6.1%
CC(C)N1CCc2c(sc(NC(=O)c3ccc4ccccc4c3)c2C(N)=O)C1	9.8	9.28µM*	-19.6	10.4µM*	6.9%	8.91µM*
Cc1ccn2c(C(=O)CSc3ccc(Cl)cc3)c(C)nc2c1	-1.3	?	-2.7	?	-0.9%	-12.3%
CCc1ccccc1C1=CC(=O)C[C@H](c2ccc(OC)cc2)C1	.	.	.	.	11.0%	-19.6%
CC1(C(=O)NCc2ccncc2)Cc2c(-c3cccc(C(F)(F)F)c3)ccnc2O1 (centres undefined)	.	.	.	.	-1.2%	.
Cc1ccc(-c2ccc(=O)n(Cc3cc(C)ccc3C)n2)cc1	12.6	-2.7%	-3.9	?	4.2%	0.5%
COC(=O)[C@H](CC(C)C)NS(=O)(=O)N(Cc1ccccc1)[C@@H](CC(C)C)C(=O)OC	.	?	.	8.28µM*	7.5%	-1.5%
Nc1ccc(O)cc1C(=O)OCC(=O)c1ccc(C2CCCCC2)cc1	60.7*	33.7%	144.8*	30.0%	-3.1%	?
CC(c1ccccc1)N(CCC(c1ccccc1)C1CCOC(C)(C)C1)C(=O)c1ccco1 (centres undefined)	-6.5	-4.9%	-13.6	11.7µM*	-22.8%	3.8%
O=C(NCCc1nnc2ccc(NCCCN3CCOCC3)nn12)c1ccccc1	-4.3	7.1%	-10.5	5.9%	-16.1%	21.1%
CC(C)NC(=O)C1(C)Cc2c(-c3ccc(N(C)C)cc3)ccnc2O1 (centres undefined)	.	.	.	.	-3.8%	.
COc1cc(CN2CCN(c3ncccn3)CC2)cc(OC)c1	-1.7	?	-1.9	17.8%	12.2%	1.8%
COc1ccc(NC(=O)COc2ccc(/C=N/NC(=O)c3cccnc3)cc2OC)cc1	10.3	27.5%	32.3*	9.1%	27.0%	10.9%
CN(Cc1nc(Cc2ccccc2F)no1)CC1(N2CCOCC2)CCCCC1	-1.6	?	12.0	?	8.1%	-3.9%
COc1ccc(-c2cnc(N)n2CC2CCCO2)cc1 (centres undefined)	21.7*	.	64.7	?	42.9%	-4.4%
CCN(CC)S(=O)(=O)c1ccc(N2CCOCC2)c(NC(=O)c2ccccc2)c1	7.3	?	-11.8	?	-10.4%	-17.3%
SMILES	Cycloheximide cs	Pf growth 96h	Shiga toxin inh	Pf growth 48h	AMA1 RON2 block	HCV inhibitor
NC(=NCCc1c[nH]c2ccccc12)NC(=O)c1ccc(F)cc1	10.4	?	42.4	?	-9.1%	-7.6%
COc1ccc(NC(=O)Nc2ccc(Br)cn2)cc1	20.0	376.6%	77.4*	18.1%	5.6%	12.0%
CCn1c(N)[n+](CC(=O)Nc2ccc(SC(F)F)cc2)c2ccccc21	-3.7	2.94µM*	-2.5	8.28µM*	?	?
COc1ccc(CCOC(=O)c2ccc(NC(=O)CC#N)cc2)cc1	41.2*	0.0%	30.4	?	-8.6%	-28.9%
CCC1CC=CC2C1C(=O)N(Cc1ccccc1)C2c1cccc([N+](=O)[O-])c1 (centres undefined)	37.5	.	36.7	.	.	.
NS(=O)(=O)c1ccc(NC(=O)COC(=O)CNC(=O)C23CC4CC(CC(C4)C2)C3)cc1	-8.2	16.9%	-6.3	-7.6%	0.0%	8.3%
Cc1ccc(C)c(N2N=C(C(=O)Nc3ccc(N4CCOCC4)cc3)CCC2=O)c1	.	66.1%	.	?	-12.7%	40.2%
Cc1c(C(=O)N2CCOCC2)sc2ncnc(N3CCc4ccccc4C3)c12	1.9	59.1%	-5.3	-21.0%	3.0%	7.5%
O=C(OCc1nnc(-c2ccccc2)o1)c1cccnc1Cl	19.0*	46.4%	25.9	39.6%	-22.6%	6.1%
Cc1ccc2oc(C(=O)N(Cc3ccc(N(C)C)cc3)CC3CCCO3)c(C)c2c1 (centres undefined)	3.6	41.0%	14.2	-5.8%	17.8µM*	-20.5%
Cc1ccc2c(COC(=O)c3ccccc3OC(F)F)cc(=O)oc2c1	26.2*	28.0%	47.4	4.2%	7.6%	7.5%
Cc1cc(C=O)sc1[B-](F)(F)F	.	.	.	.	11.2%	25.7%
O=C(CP(=O)(c1ccccc1)c1ccccc1)Nn1cnnc1	49.2*	26.4%	98.8*	-20.8%	11.7%	14.6%
O=C(COc1ccc(Cl)cc1Cl)N(c1ccccn1)C1CCCCC1	30.3*	120.5%	32.5	?	-13.6%	-0.9%
CC(=O)c1cccc(NC(=O)c2ccccc2N(C)S(=O)(=O)c2ccc(C)cc2)c1	0.6	13.1µM*	-16.5	?	4.2%	22.1%
CC(CC12CC3CC(CC(C3)C1)C2)NCc1ccccc1O (centres undefined)	-6.3	9.28µM*	.	?	-10.8%	?
FC(F)(F)c1cc(-c2cccs2)nc2nc(N3CCOCC3)sc12	-2.1	?	4.8	?	-10.3%	13.2%
Cc1ccc2nc(SCC(=O)Nc3cccc(S(=O)(=O)NC4=NCCCCC4)c3)[nH]c2c1	8.9	?	15.0	?	1.9%	?
COc1ccc(OCCCC(=O)Nc2nccs2)cc1	12.7*	?	20.3	?	-2.8%	-13.2%
CCOC(=O)c1c(C)oc2c1cc(NS(=O)(=O)c1ccc(C(=O)O)cc1)c1ccccc12	0.3	-4.2%	15.0	13.9%	-5.0%	-4.7%
CC(C)NC(=O)c1onc(CSc2ccc(Cl)cc2)c1C(=O)O	-1.4	83.9%	24.0	8.0%	-0.3%	30.9%
Cc1ccc(OCc2ccc(C(=O)NN)o2)cc1C	26.4*	39.7%	31.1	-5.4%	38.0%	15.1%
CCCNC(=O)c1onc(CSc2ccc(Cl)cc2)c1C(=O)NC(C)C	.	4.65µM*	.	11.7µM*	28.5%	?
NC(=O)c1ccc(NC(=O)CNC(c2ccccc2)c2ccccc2)cc1	-4.8	-15.5%	-7.4	?	-6.6%	12.8%
O=C(O)c1[nH]c(-c2ccccc2)c2c1C(=O)N(C1CC1)C2=O	.	.	.	.	-3.3%	.
Cn1nc(NC(=O)CC23CC4CC(CC(C4)C2)C3)c2c(F)cccc21	-0.6	?	-0.6	?	13.3%	20.3%
